# Measurements taken from PubChem BioAssay (NCATS).
# Where “and” joins values, the source holds several entries; their conditions need not be identical. Equal entries are not always repeated. Inconclusive results are not listed. Where a call stands in place of a potency, no number is given. A number with no mark means an inactive call. Calls of active or inactive are those of the source. Calls follow the shape of the dose curve; as a rule, active = well fitted curve in the direction sought with a large enough effect; inconclusive = small, poorly fitted or top-dose-only effect, or another doubt; inactive = no such curve, though single readings can be large; an effect the other way counts as inactive or inconclusive.
# Legend:
# [1] = molecular target: Cellular tumor antigen p53 (Homo sapiens) (UniProt P04637); assay: Primary qHTS for small molecule compounds that upregulate eGFP-tagged delta133p53alpha (in N-terminal) cells. (AID 2060322); details: NCI-H358 eGFP-delta133p53alpha fluorescence, 24 h; activation: stronger effect = higher value;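 also: cells pre-induced with doxycycline then dosed without doxycycline; nearly all actives have a fitted effect of over 75% in size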
# Outline: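 NCI-H358 cells pre-induced 24 h with 10 ng/ml doxycycline for eGFP-delta133p53alpha, plated dox-free and exposed 24 h at 37C to titrated compounds. Fixed, Hoechst-stained; gated GFP peak intensity by laser scanning cytometry, normalized to DMSO (0%) and 57.5 uM 5-azacytidine (100%).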
# [2] = molecular target: Retinaldehyde dehydrogenase 3 (Homo sapiens) (UniProt P47895); assay: qHTS for Inhibitors of the Aldehyde Dehydrogenase Family (ALDH1A3) Primary screen (AID 2061315); details: ALDH inhibition qHTS; series mostly up to 56 µM; also: potency is read from the fitted curve at half-maximal effect
# [3] = molecular target: Retinaldehyde dehydrogenase 3 (Homo sapiens) (UniProt P47895); assay: qHTS for Inhibitors of the Aldehyde Dehydrogenase Family (ALDH1A3) Validation screen (AID 2061312); details: ALDH1A3 enzyme inhibition qHTS validation, fluorescence; series mostly up to 84.7 µM; also: nearly all actives have a fitted effect of over 45% in size
# Chain of Cellular tumor antigen p53 (Homo sapiens) (P04637 whole entry, looked up): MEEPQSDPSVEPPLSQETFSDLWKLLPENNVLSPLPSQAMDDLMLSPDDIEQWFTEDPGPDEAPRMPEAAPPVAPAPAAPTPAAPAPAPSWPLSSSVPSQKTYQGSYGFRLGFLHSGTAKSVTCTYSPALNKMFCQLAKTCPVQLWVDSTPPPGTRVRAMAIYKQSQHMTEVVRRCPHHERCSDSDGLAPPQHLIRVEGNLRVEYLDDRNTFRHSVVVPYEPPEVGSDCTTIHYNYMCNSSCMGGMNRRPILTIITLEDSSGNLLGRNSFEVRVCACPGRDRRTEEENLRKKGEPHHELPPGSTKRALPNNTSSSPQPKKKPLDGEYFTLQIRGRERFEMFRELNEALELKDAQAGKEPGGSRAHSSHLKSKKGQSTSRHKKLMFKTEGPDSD
SMILES,activation [1],Potency [2],Potency [3]
O=C(NCc1cccs1)c1cc2nc(-c3ccco3)cc(C(F)(F)Cl)n2n1,0.477%,inactive,–
O=c1cc(NCCCN[C@@H]2CCOc3c(Br)cc(Br)cc32)[nH]c2ccsc12,0.477%,inactive,–
C#Cc1cccc(Nc2nc3cc(C(=O)O)ccc3c3cncnc23)c1,8.04%,inactive,–
Clc1ccc(Cn2c(Cc3ccccc3)nc3ccccc32)cc1,-5.25%,inactive,inactive
C/C=C/CCC1Cc2cc(O)c(CCCC)c(O)c2C(=O)O1 (centres undefined),-16%,inactive,–
CC1CCC2(C(=O)O)CCC3(C)C(=CCC4C5(C)CCC(O)C(C)(CO)C5CCC43C)C2C1(C)O (centres undefined),-0.893%,inactive,–
O=C(O)c1cc(I)ccc1NC(=O)[C@H](Cc1ccccc1)NCc1ccccc1,-19.7%,inactive,–
CN1C(CCl)Nc2cc(Cl)c(S(N)(=O)=O)cc2S1(=O)=O (centres undefined),-11.7% and -7.64%,inactive,–
CC(O)C1C(=O)N2C(C(=O)O)=C(SC3CNC(C(=O)N(C)C)C3)C(C)C12 (centres undefined),-0.506% and -5.25%,inactive,–
COc1c(C(CC(C)C)OC(C)=O)ccc(Oc2c(O)cc(C)cc2/C=C/C(C)=O)c1C(=O)O (centres undefined),-25.2%,inactive,–
Cn1nnc(-c2ccc(-c3ccc(N4C[C@H](COP(=O)(O)O)OC4=O)cc3F)cn2)n1,-3.67%,inactive,–
C[C@@H]1O[C@@H](O[C@H]2[C@H](O[C@H]3[C@H](O[C@H]4CC[C@@]5(C)C(CC[C@]6(C)C5CC=C5[C@@H]7CC(C)(C)CC(=O)[C@]7(C)CC[C@]56C)[C@@]4(C)CO)O[C@H](C(=O)O)[C@@H](O)[C@@H]3O)O[C@H](CO)[C@H](O)[C@@H]2O)[C@H](O)[C@H](O)[C@H]1O (some centres undefined),-17%,inactive,–
COc1ccc(S(=O)(=O)Nc2nc(-c3cccc([N+](=O)[O-])c3)cs2)cc1OC,1.67%,inactive,–
COC(=O)C1=C(C)NC(C)=C(C(=O)O[C@@H]2CCCN(Cc3ccccc3)C2)[C@@H]1c1cccc([N+](=O)[O-])c1,8.47% and 23.4%,inactive,inactive
COc1ccc([C@@]2(O)c3c(ccc4c3OC(C)(CCC=C(C)C)C=C4)NC(=O)[C@@H]2OC)cc1 (some centres undefined),-6.87%,inactive,–
COc1cccc(OC)c1-c1cc(C(=O)N[C@@H](CC(C)C)C(=O)O)nn1-c1ccnc2cc(Cl)ccc12,15.8%,inactive,–
COc1ccc2cc(C(C)C(=O)Oc3ccc(C(N)=S)cc3)ccc2c1 (centres undefined),-3.34%,inactive,inactive
O=C(O)c1cc(O)c2cccc(O)c2c1O[C@@H]1O[C@H](CO)[C@@H](O)[C@H](O)[C@H]1O,-20.5%,6.31 µM (active),–
